The record followed here is PubChem BioAssay.

Structures are written as SMILES. Values without a mark were called inactive. Some of the results follow. Activity calls are given as the source filed them.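 Rule for the calls, unless noted: active = mean inhibition above a cutoff equal to the average over all tested compounds plus one standard deviation (cut at about 70% in these data); inactive = the rest.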

Test [1] has as its target Photoreceptor-specific nuclear receptor (Homo sapiens) (UniProt Q9Y5X4). Briefly: retest of NR2E3-NCOR disrupting agonists – cell-based, luminescence, CHO-S two-hybrid, confirmation (AID 624378;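 active = average inhibition above a cutoff equal to the mean inhibition of all tested compounds plus one SD, cut at about 70% in these data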;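 note: 0% = DMSO in NR2E3 cells and 100% = DMSO in cells lacking NR2E3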). As to conditions: CHO-S mammalian two-hybrid NR2E3-NCOR, luciferase luminescence; at 3.98 µM; hits give high values.
Test [2] in a line: nonselective effects on VP16 transactivation – cell-based, luminescence, CHO-S, high throughput, counter-screen for NR2E3 agonist project, confirmation (AID 624379).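 Note: 0% = DMSO with VP16-transfected cells and 100% = DMSO with cells lacking VP16; higher means less reporter light so more repression of VP16 activity.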 As to conditions: CHO-S GAL4-VP16 luciferase reporter, at 3.98 µM, hits give high values.
Test [3] in a line: VP16-driven transactivation reporter suppression – cell-based, luminescence, HEK293, counter-screen for COUP-TFII antagonist project (AID 687007; in the data active = inhibition above about 13%). As to conditions: HEK293 Gal4-VP16 luciferase reporter, at 8.5 µM, hits give high values. On the technique in general: Counterscreens check selectivity or assay interference.
Test [4] has as its target COUP transcription factor 2 (Homo sapiens) (UniProt P24468). Briefly: retest of COUP-TFII reporter suppressors – cell-based, luciferase reporter, HEK293, triplicate, confirmation (AID 687008;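 active = mean inhibition over three repeats above a set limit taken from the earlier primary screen, cut at about 38% in these data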;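 note: 100% = cells given the luciferase reporter alone without the COUP-TF2 vector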). As to conditions: HEK293 NGFI-A luciferase reporter, luminescence; at 8.5 µM; hits give high values. A general note: In a reporter assay the amount or activity of a reporter protein is the signal.

Test [5] is described as follows: StAR promoter reporter inhibitors, counter-screen for LRH-1 inverse agonist project, cell-based, luminescence, high throughput (AID 651611; in the data active = inhibition above about 28%). As to conditions: StAR promoter luciferase reporter counterscreen, at 3.6 µM, hits give high values.
Test [6] concerns the target Nuclear receptor subfamily 5 group A member 2 (Homo sapiens) (UniProt O00482). The experiment in a line: NR5A2 activity suppression in reporter cells – cell-based, luminescence, confirmation (AID 651613; in the data active = inhibition above about 42%;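 note: HEK293T cells co-transfected with LRH-1 and StAR promoter luciferase reporter; 0% = vehicle wells and 100% = parental cells lacking receptor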). As to conditions: cell-based LRH-1 luciferase reporter, inverse agonism; at 3.6 µM; hits give high values.
Test [7] concerns the target Steroidogenic factor 1 (Homo sapiens) (UniProt Q13285). Briefly: inverse agonism at SF1 nuclear receptor – cell-based, luminescence, high throughput, counter-screen for LRH-1 inverse agonist project (AID 651614; in the data active = inhibition above about 44%;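 note: cells cotransfected with StAR promoter reporter and SF1 expression vector; 0% = vehicle on cells with receptor and 100% = vehicle on cells lacking receptor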). As to conditions: cell-based SF1 luciferase reporter, at 3.6 µM, hits give high values.
Test [8] is described as follows: compounds suppressing VP16-driven luciferase signal – cell-based, luminescence, high throughput, counter-screen for LRH-1 inverse agonist project (AID 651615; in the data active = inhibition above about 33%). As to conditions: Gal4-VP16 luciferase reporter cells, at 3.6 µM, hits give high values.
Test [9] relates to DAF-12 nuclear receptor (Heterodera glycines), GAL4-LBD fusion. The experiment in a line: hgDAF-12 GAL4 fusion reporter activation, retest – cell-based, luminescence, HEK293, GAL4-LBD fusion, confirmation (AID 743050;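 active = mean activation over triplicate wells above the hit cutoff derived from the earlier primary screen, cut at about 11% in these data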;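 note: 0% = DMSO low control and 100% = 2 mM sodium butyrate high control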). As to conditions: HEK293 GAL4-hgDAF12 luciferase reporter, agonist mode; at 6.8 µM; hits give high values; percent of butyrate response.
For test [10], the target named is Oxysterols receptor LXR-beta (Homo sapiens) (UniProt P55055). Briefly: nonspecific reporter activation via LXR – cell-based, luminescence, HEK293, H. glycines campaign, counter-screen for hgDAF-12 agonist project, confirmation (AID 743051;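 active = mean activation of the triplicate above a set limit carried over from the primary screen, none filed active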). As to conditions: HEK293 Gal4-LXR luciferase reporter, 24 h; at 6.8 µM; hits give high values.
The nature of test [11]: reduced OD of V66 E. coli with T4 gene 2 phage – absorbance, RecBCD inhibitor project, confirmation (AID 651982;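 active = mean inhibition over triplicates exceeding the hit threshold derived in the original primary screen, cut at about 11% in these data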). As to conditions: E. coli V66 + T4 2- phage, growth OD; at 11.9 µM; hits give high values.
Test [12] in a line: bacterial growth inhibition – absorbance, high throughput, counter-screen for RecBCD inhibitor project (AID 651983; in the data active = inhibition above about 20%;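 note: E. coli strain V66 grown with compound alone and no phage infection; 0% = bacteria with DMSO vehicle only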). As to conditions: E. coli viability, absorbance (OD) growth; at 11.9 µM; hits give high values.
A short description of test [13]: reduced optical density, T4-challenged addAB+ bacteria – absorbance, E. coli V3065, T4 phage, counter-screen for RecBCD inhibitor project, confirmation (AID 651984;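 active = mean inhibition above the solvent-only control wells' mean plus 3 SD, cut at about 22% in these data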;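 note: higher means less bacterial growth from phage killing when AddAB is blocked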). As to conditions: E. coli expressing H. pylori AddAB + T4 phage, OD growth; at 11.9 µM; hits give high values; gene 2 mutant T4, recBCD-deleted host.
For test [14], the system named is transactivating tegument protein VP16 (Human herpesvirus 1). Briefly: compounds suppressing VP16-driven luciferase signal – cell-based, luminescence, single concentration, counter-screen for SRC2 inhibitor project (AID 652007; in the data active = inhibition above about 36%). As to conditions: cell-based VP16 transactivation luciferase reporter, at 8.9 µM, hits give high values.
Test [15] has as its target Nuclear receptor coactivator 2 (Homo sapiens) (UniProt Q15596). Briefly: inhibition of GAL4-SRC2 driven luciferase expression – cell-based, luminescence, HEK293, triplicate, confirmation (AID 652008;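 active = mean inhibition above 46.5%, the solvent-only control mean plus 3 SD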;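 note: 0% = DMSO-treated cells and 100% = Gossypol at 36 µM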). As to conditions: HEK293 GAL4-SRC2 luciferase reporter, at 8.9 µM, hits give high values.

Photoreceptor-specific nuclear receptor (Homo sapiens), sequence (Q9Y5X4 whole entry, looked up, the tested form may be a part): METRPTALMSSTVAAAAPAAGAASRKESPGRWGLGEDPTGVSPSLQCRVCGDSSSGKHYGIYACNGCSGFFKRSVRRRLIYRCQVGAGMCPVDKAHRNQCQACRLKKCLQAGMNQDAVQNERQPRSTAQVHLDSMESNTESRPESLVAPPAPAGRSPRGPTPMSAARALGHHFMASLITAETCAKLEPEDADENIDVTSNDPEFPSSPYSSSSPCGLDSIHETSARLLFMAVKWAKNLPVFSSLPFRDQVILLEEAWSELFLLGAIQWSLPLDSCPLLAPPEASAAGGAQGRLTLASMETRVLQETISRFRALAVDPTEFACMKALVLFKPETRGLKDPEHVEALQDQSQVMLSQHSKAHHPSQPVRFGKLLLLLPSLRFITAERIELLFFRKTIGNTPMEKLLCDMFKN
Steroidogenic factor 1 (Homo sapiens), sequence (Q13285 whole entry, looked up, the tested form may be a part): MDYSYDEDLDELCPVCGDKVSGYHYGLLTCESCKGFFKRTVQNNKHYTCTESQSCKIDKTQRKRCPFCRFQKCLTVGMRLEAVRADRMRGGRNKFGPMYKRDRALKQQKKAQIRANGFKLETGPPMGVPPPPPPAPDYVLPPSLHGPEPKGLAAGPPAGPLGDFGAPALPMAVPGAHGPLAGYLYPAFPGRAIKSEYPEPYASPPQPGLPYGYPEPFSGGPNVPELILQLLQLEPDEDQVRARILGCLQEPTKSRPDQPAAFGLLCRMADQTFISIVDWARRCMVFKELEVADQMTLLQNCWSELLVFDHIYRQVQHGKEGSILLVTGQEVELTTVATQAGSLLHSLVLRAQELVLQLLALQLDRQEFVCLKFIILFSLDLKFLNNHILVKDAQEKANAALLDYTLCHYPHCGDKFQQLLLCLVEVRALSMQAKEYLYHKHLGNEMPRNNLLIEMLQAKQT
COUP transcription factor 2 (Homo sapiens), sequence (P24468 whole entry, looked up): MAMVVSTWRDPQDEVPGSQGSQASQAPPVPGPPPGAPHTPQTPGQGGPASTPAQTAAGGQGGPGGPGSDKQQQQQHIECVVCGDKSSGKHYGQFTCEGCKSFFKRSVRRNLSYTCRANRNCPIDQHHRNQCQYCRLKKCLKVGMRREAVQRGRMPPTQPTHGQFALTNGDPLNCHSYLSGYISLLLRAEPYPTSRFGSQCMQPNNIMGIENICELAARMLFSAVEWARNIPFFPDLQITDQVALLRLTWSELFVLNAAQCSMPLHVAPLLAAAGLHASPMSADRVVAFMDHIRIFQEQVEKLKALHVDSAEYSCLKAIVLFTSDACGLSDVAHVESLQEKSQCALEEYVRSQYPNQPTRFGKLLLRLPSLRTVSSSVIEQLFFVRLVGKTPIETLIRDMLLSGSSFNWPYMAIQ
Nuclear receptor subfamily 5 group A member 2 (Homo sapiens), sequence (O00482 whole entry, looked up): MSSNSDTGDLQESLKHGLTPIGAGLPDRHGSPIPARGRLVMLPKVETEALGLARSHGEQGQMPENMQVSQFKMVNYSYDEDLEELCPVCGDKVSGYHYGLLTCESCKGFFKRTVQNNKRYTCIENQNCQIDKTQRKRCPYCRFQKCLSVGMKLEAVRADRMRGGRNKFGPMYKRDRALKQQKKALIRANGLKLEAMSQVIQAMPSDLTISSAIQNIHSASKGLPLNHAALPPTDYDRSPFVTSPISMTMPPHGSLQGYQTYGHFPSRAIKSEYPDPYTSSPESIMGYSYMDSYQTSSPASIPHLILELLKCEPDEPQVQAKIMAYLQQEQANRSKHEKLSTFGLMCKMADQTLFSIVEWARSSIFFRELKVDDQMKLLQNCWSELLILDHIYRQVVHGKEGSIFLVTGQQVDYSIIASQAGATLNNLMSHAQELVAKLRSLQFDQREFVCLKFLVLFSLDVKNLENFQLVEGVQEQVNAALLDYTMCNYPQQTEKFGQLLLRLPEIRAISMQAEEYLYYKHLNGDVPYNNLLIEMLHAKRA
Oxysterols receptor LXR-beta (Homo sapiens), sequence (P55055 whole entry, looked up, the tested form may be a part): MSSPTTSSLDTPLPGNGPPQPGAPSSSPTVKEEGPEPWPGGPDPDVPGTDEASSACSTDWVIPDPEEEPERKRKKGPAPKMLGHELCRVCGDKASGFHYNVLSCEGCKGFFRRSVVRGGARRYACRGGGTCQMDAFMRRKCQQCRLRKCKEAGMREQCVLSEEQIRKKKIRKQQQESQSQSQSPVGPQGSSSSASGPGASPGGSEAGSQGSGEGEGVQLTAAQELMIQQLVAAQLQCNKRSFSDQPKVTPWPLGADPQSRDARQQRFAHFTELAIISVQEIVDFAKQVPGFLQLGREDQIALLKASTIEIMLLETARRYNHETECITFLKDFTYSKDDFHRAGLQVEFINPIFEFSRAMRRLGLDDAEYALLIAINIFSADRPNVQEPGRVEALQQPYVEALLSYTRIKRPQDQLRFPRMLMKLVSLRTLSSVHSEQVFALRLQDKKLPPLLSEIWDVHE
Nuclear receptor coactivator 2 (Homo sapiens), sequence (Q15596 whole entry, looked up, the tested form may be a part): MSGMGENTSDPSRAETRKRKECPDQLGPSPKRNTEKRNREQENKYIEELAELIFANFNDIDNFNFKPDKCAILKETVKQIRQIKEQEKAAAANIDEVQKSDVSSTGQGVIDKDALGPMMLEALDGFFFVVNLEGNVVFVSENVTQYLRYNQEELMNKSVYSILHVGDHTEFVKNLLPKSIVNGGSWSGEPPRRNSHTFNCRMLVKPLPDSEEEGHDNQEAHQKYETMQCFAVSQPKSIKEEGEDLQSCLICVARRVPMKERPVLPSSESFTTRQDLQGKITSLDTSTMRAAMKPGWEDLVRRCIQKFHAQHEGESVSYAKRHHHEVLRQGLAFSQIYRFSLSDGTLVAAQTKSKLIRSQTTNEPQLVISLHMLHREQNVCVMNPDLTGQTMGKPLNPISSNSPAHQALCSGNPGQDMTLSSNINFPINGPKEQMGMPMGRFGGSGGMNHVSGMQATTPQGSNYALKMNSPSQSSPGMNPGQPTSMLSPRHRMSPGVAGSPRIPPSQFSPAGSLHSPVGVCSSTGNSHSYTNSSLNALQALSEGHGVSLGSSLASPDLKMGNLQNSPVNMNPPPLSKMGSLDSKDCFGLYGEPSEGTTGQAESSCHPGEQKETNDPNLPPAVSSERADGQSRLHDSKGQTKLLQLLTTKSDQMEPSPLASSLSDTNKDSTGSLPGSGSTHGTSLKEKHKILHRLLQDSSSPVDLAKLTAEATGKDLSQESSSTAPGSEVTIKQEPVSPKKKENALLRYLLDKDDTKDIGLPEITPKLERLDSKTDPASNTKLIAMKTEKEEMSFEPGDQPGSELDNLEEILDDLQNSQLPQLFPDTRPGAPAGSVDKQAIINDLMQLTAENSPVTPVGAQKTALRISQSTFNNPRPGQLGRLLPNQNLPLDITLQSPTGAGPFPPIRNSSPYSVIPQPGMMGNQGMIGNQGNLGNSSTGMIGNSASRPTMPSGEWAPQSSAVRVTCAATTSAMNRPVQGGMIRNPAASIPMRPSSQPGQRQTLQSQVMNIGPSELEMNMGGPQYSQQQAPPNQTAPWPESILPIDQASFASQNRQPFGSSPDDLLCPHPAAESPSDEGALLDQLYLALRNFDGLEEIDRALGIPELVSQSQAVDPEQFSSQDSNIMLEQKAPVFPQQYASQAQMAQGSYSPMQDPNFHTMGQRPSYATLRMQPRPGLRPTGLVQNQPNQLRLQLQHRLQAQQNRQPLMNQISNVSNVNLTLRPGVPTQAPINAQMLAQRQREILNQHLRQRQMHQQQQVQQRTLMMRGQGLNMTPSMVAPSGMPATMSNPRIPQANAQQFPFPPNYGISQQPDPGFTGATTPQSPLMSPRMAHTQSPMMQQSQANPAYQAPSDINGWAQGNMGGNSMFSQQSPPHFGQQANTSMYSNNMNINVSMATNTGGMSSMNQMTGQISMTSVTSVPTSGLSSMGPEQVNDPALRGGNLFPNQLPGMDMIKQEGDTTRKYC

Regarding `CCN(CC)S(=O)(=O)c1ccc(N(C)Cc2ccc(C(F)(F)F)cc2)nc1`, the inhibition – broadly, the relative decrease from the control value, in per cent – was 34.6% in test [1], 41.8% in test [2], -6.6% in [3] and 22.6% in [4].
`CCCOc1ccccc1C1CC(=O)Nc2cc3c(cc21)OCO3` (configuration not stated): the figures for the inhibition in [1] and in test [2] were 28.9% and 26.1%, respectively.
Consider `OC[C@@H]1CN(Cc2ccc(-c3ccccc3)cc2)C[C@H](n2cnc3c(NC4CCCC4)ncnc32)O1`, for which the inhibition in test [1] was 94.9% (active); in test [2] it was 78.4% (active); in test [3] it was 4.62%; in test [4], 63.3% (active).
Take `Cc1cc(C(=O)NC2CCCc3c2cnn3-c2cccc(C)c2C)c(C)o1` (configuration not stated): the inhibition in [1] is 72.7% (active); in [2], 69.9%; in [3] it was -2%; in [4] it was 26.8%.
In the case of `c1ccc(C2c3[nH]c4ccccc4c3CCN2Cc2cccn2-c2cccnc2)nc1` (configuration not stated), the inhibition was -1.67% in [1] and -5.76% in test [2].
Take `Cc1ccnc(NC(=O)C2CCN(S(=O)(=O)c3c(C)c(C)cc(C)c3C)CC2)c1`: the inhibition in [1] was 83.3% (active); in [2] it was 21.8%; in test [5], 6.87%; in test [6], 36.1%; in [7] it was 13.2%; in [8], 21.5%. For the same compound, the activation in test [9] was 7.81%; in test [10], 0.16%.
As for `O=C(c1ccc(N2CCCC2=O)cc1)N1CCN(c2ccc(C(F)(F)F)cc2[N+](=O)[O-])CC1`, the inhibition in test [1] is 93.2% (active); in test [2], 74.9% (active).
Take `CCC(C)N1C(=O)S/C(=C/c2ccc(Sc3nc4ccccc4[nH]3)o2)C1=O` (configuration not stated): the inhibition in test [1] was 85.7% (active); in test [2], 69.8%.
`COc1ccc(C(=O)NNC(=S)NC(=O)c2ccccc2[N+](=O)[O-])cc1`: the inhibition in test [1] was 3.63%; in [2], -6.68%.
For `CCOC(=O)N1CCN(C(=O)c2ccc(S(=O)(=O)Nc3cccc(C(F)(F)F)c3)cc2)CC1` the same measures were 65.8% and 47.3%.
`O=C(/C=C/c1ccc([N+](=O)[O-])o1)NNC(=O)c1ccc(F)cc1`: the inhibition is 83.5% (active) in test [1]; 18.6% in test [2]; 27.6% (active) in test [11]; 44.5% (active) in test [12]; 104% (active) in test [13].
Regarding `S=C(NCC1CCCO1)N1CCN(c2ccc(Cl)c(Cl)c2)CC1` (configuration not stated), the inhibition in [1] is 89.2% (active); in [2], 73.3% (active).
`Cc1ccc(OCC(=O)c2cc(C)n(Cc3ccco3)c2C)c([N+](=O)[O-])n1`: the inhibition in [1] is 67.8%; in test [2], 52.5%; in test [14] it was 23.6%; in test [15] it was 37.4%.
`COc1cccc(CNc2nc(NCc3ccccc3OC)nc3ccsc23)c1`: the inhibition in test [1] is 82% (active); in test [2] it was 61.6%; in test [3], 2.96%; in [4] it was 18.9%.
Consider `CN(Cc1cn(Cc2ccc(C(F)(F)F)cc2)nn1)C1CN(Cc2cn(Cc3ccc(C(F)(F)F)cc3)nn2)S(=O)(=O)C1` (configuration not stated), for which the inhibition in test [1] is 86.8% (active); in test [2], 63.3%.
As for `N#C[C@]1(S(=O)(=O)c2ccccc2)C[C@@H]2ON=C(c3cccc(Br)c3)[C@@H]2C1`, the inhibition in test [1] is 88.5% (active); in test [2], 75.2% (active); in [3], 2.59%; in test [4], 14.3%.
Consider `O=C(Nc1cccnc1)c1ccc([N+](=O)[O-])o1`, for which the inhibition in [5] was 27.2%; in [6] it was 61.9% (active); in test [7], 58.5% (active); in test [8], -15.2%.
For `CC(O)(c1cccnc1)c1nc(-c2cccc(C#N)c2)cs1` (configuration not stated) the same measures were 5.87%, 53.4% (active), 54% (active) and 7.33%.
For `O=C(CN(Cc1ccccc1)C(=O)CCl)c1cccc(Br)c1`, in that order: 19%, 55.7% (active), 51.8% (active) and -1.2%.
For the compound `CCCCCc1c(-c2ccc(OC)c(OC)c2)ncn1CCc1ccccc1OC`, the inhibition in test [1] was 73.5% (active); in test [2], 35.4%; in [3], 4.25%; in test [4], 25.6%.
As to `CCOc1ccc(CCNC(=O)COC(=O)c2nc(Cl)ccc2Cl)cc1OCC`, the inhibition was -2.83% in [5], 39.2% in test [6], 28.2% in test [7] and -0.88% in test [8].
Regarding `COc1ccccc1-c1cc(NC(C)=O)c2ncc(-c3ccc(S(C)(=O)=O)cc3)n2c1`, the inhibition was 23.8% in test [5], 49.3% (active) in test [6], 48.6% (active) in test [7] and -21.1% in [8].
Consider `Clc1ccccc1-c1nnc2sc(-c3ccncc3)nn12`, for which the inhibition in test [5] is 15.3%; in [6] it was 52.6% (active); in test [7] it was 50.9% (active); in [8] it was 3.81%.
With `O=C1C=C(c2ccnc3cc(Cl)ccc23)C[C@@H](c2ccc3c(c2)OCO3)C1`, the inhibition is 91.6% (active) in test [1], 76.5% (active) in test [2], 2.65% in [3] and 44.8% (active) in [4].
For the compound `Nn1c(SCC(=O)Nc2c(F)cc(F)cc2Br)nnc1C1CCCCC1`, the inhibition in [5] was 6.71%; in test [6] it was 38.9%; in test [7] it was 27.5%; in [8], -6%.
For `Cc1cc(C)nc(-n2nc(C)cc2Nc2ccccc2)n1` the same measures were 4.56%, 35.7%, 19.6% and 24%.
For `Cc1ccccc1C(=O)NC1CCN(CC(=O)Nc2ccc(Br)cc2)CC1`, in that order: 5.55%, 59.1% (active), 53.4% (active) and 15.4%.
